# Experimental data: PubChem BioAssay (NCI)
# This is part of a sample that, as a whole, favours compounds with a hit. Of some 83,000 tested, about 20% had one in any assay.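 Cell lines were cultured in 96-well plates, exposed to a single compound concentration, and assessed for percent growth 48 hours later.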 Values without a mark were called inactive. The source made the active and inactive calls.
# System: OVCAR-5 ovarian
# Test: NCI-60 one-dose screen, 48 h (100 = growth as untreated, 0 = no growth, -100 = all killed)
# Details: 10 µM unless noted
# Experimental: Growth inhibition of the OVCAR-5 human tumor cell line is measured as a screen for anti-cancer activity. Cells are grown in 96 well plates and exposed to the test compound for 48 hours. Compounds are tested at a single concentration, which is 10^-5 M for most compounds. The reported endpoint is percent growth (GI% or GIPRCNT), where numbers from 0 - 100% represent growth inhibition, and numbers from -100% - 0 represent cell death. For example, a value of 40 represents 60% growth inhibition. A value of 0 means no net growth occurred over the course of the experiment. A value of -40 indicates 40% of cells at the beginning of the experiment died by the end of the experiment. A value of -100 means all cells are dead at the end of the experiment.
# NCI-60 Human Tumor Cell Lines Screen was performed using the standard one-dose NCI protocol, which is described in more detail at https://dtp.cancer.gov/discovery_development/nci-60/default.htm.
# Compounds with GIPRCNT values below 10 were considered active. Activity score was based on GIPRCNT using the following formula: […]
# Score is 0 for GIPRCNT values of 100 or above, 50 for GIPRCNT values of 0, and 100 for GIPRCNT values of -100.
row,SMILES,growth
1,O=c1[nH]c(=S)[nH]c2nc[nH]c12,90.5%
2,Cc1cc(Cl)nc(N(CCCNc2ccnc3cc(Cl)ccc23)Cc2ccco2)n1,31.9%
3,CCC(CC)C(=O)OC(C)COc1ccc(C(C)(C)C)cc1 (stereo not given),100%
4,COc1cccc2c1C(=O)c1c(O)c3c(c(O)c1C2=O)C[C@@](O)(C(=O)CO)C[C@@H]3OC1C[C@H](N)[C@H](O)[C@H](C)O1 (stereo not given in full),9.77% (active)
5,COc1ccc(NC(=O)c2ccoc2COc2ccccc2)cc1,95.8%
6,O=[N+]([O-])c1ccc(N/N=C(\C(=N/Nc2ccc([N+](=O)[O-])cc2[N+](=O)[O-])c2ccccc2)c2ccccc2)c([N+](=O)[O-])c1,98.4%
7,Cn1cc(-c2nc(-c3cn(C)c4ncccc34)cs2)c2ccccc21,73%
8,COC(=O)[C@]12CC[C@@H](C)[C@H](C)[C@@H]1C1=CC[C@@H]3[C@@]4(C)C[C@@H](OC(C)=O)[C@H](O)[C@@](C)(CO)[C@@H]4[C@H](O)C[C@@]3(C)[C@]1(C)CC2,-78.2% (active)
9,Oc1cccc2oc(=S)[nH]c12,97.4%
10,NNC(=O)c1nc2ccccc2[nH]1,97.9%
11,CC1(C)CC[C@]2(CO)CC[C@]3(C)C(=CC[C@@H]4[C@@]5(C)CC[C@H](NCO)C(C)(C)[C@@H]5CC[C@]43C)[C@@H]2C1,2.64% (active)
12,Brc1ccc2[nH]cc(-c3nc(-c4c[nH]c5ncccc45)cs3)c2c1,63.7%
13,Cc1ccc(N(CC(=O)Nc2ccc(S(=O)(=O)N3CCC(N4CCCC4)CC3)cc2)S(=O)(=O)c2ccc(Cl)cc2)cc1,88%
14,c1csc(-c2nc(-c3cc4ccccc4c(N4CCOCC4)n3)cs2)c1,124%
15,CC(C)=CCC[C@](C)(O)[C@H]1CC[C@]2(C)[C@@H]1CC[C@@H]1[C@@]3(C)C/C(=C/c4ccc(Br)cc4)C(=O)C(C)(C)[C@@H]3CC[C@]12C,101%
16,C[Si](C)(C)Cc1ccccc1,94.1%
17,COC(=O)[C@]12CC[C@@H](C(/C=C/c3cccnc3)=N/O)[C@@H]1[C@H]1CC[C@@H]3[C@@]4(C)CC(=C/c5cccnc5)/C(=N/O)C(C)(C)[C@@H]4CC[C@@]3(C)[C@]1(C)CC2,60.6%
18,COc1ccc2c3c(c4ccccc4cc13)C(=O)N(CCN(C)CCN)C2=O,-65.9% (active)
19,Oc1cccc2ccc(N/N=C/c3cc(CN4CCCCC4)c(O)c4ncccc34)nc12,36.4%
20,COc1ccc(-c2c(-c3nc4ccc(N5CCOCC5)cc4[nH]3)[nH]c(C)c2C(C)=O)cc1,48.2%

row,SMILES,growth
1,Cc1cc(N(CCCNc2ccnc3cc(Cl)ccc23)Cc2ccco2)nc(Cl)n1,69.3%
2,COC(=O)[C@]12CC[C@@H](C)[C@H](C)[C@@H]1C1=CC[C@@H]3[C@@]4(C)C[C@@H](O)OC[C@](C)(C=O)C4C(=O)C[C@@]3(C)[C@]1(C)CC2 (stereo not given in full),-10.5% (active)
3,CCCCCCCN(CCCCCCC)C(=N)c1ccnc2ccccc12,34.7%
4,COc1cc(-c2cc3ncccc3c3[nH]c(=O)c4cccnc4c23)cc(OC)c1OC,45.4%
5,O=C1Nc2ccccc2/C1=C/c1cn(CCCn2c3ccccc3c(=O)c3ccccc32)c2ccccc12,103%
6,O=P(O)(c1ccccc1)c1ccccc1I,103%
7,Cn1cc(-c2csc(-c3cn(CCN)c4ccc(F)cc34)n2)c2cccnc21,80.2%
8,CCc1ccccc1NC(=O)c1sc2nc3c(cc2c1N)CCCC3,79.3%
9,CC/C=C\C[C@H]1CC=C2C(=O)C=C[C@@H]2CC=CCCCC(=O)O[C@@H](CCCCC)CC=C2C(=O)C=C[C@@H]2CC=CCCCC(=O)O[C@@H](CCCCC)CC=C2C(=O)C=C[C@@H]2CC=CCCCC(=O)O[C@@H](CCCCC)CC=C2C(=O)C=C[C@@H]2CC=CCCCC(=O)O1,75.1% [7.9 µM]
10,O=C(N/N=C\c1c(O)ccc2ccccc12)C1CC1,90.9%
11,CC(=O)c1c(C)[nH]c(-c2nc3ccc(N4CCN(C)CC4)cc3[nH]2)c1-c1ccc(OCC2CCOCC2)cc1,43.8%
12,Cc1cc(N(CCCNc2ccnc3cc(Cl)ccc23)Cc2ccco2)nc(N2CCN(C)CC2)n1,73.9%
13,Cn1cc(-c2csc(-c3cn(CCN)c4ccc(Br)cc34)n2)c2cccnc21,76.5%
14,CC(C)(C)c1ccc(OP(=S)(N/N=C/c2ccccc2O)Oc2ccc(C(C)(C)C)cc2)cc1,91.6%
15,O=C1c2cccc3cccc(c23)C(=O)N1CC#Cc1ccc2c3c(cccc13)C(=O)N(CCN1CCNCC1)C2=O,92.1%
16,COc1cccc(-c2nn(-c3ccccc3)cc2-c2ccnc(NCCCO)c2)c1,92%
17,Cc1ccc(NC2CC(=O)N(c3c(C)cc(C)cc3C)C2=O)c(C)c1 (stereo not given),104%
18,N=c1c(S(=O)(=O)c2ccccc2)cc2c(=O)n3ccccc3nc2n1C1CCCC1,103%
19,COc1ccc(-c2n[nH]nc2-c2cc3ccccc3s2)cc1O,38.2%
20,CC(C)(C)c1[nH]nc2c1C(c1cc3ccccc3[nH]c1=O)Nc1cc(C(=O)OCc3ccccc3)ccc1N2 (stereo not given),87.8%
